Screening results (PubChem BioAssay)
mHTT-CaM PPI inh: inhibitors of human mutant huntingtin-calmodulin interaction; P42858; AlphaScreen His-mHTT/GST-CaM binding, luminescence; inhibition, % at 15 µM; actives 3.6% (n = 190,000);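 also: 0% = both proteins with DMSO and 100% = one protein alone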
Pf apPOL inh: Pf-apPOL DNA polymerase inhibition | inhibition, % at 10 µM | Recombinant Pf-apPOL, molecular beacon fluorescence, 1.5 h | actives 0.25% (n = 210,000)
Active calls of the source: *; x = no result shown; ! = not active in a repeat. Most compounds without a hit are left out; they make up all but 3.5% or so of the library. Rule as the data show it: active = inhibition above about 50%; inactive = the rest.

SMILES	mHTT-CaM PPI inh	Pf apPOL inh
Cc1ccccc1C(=O)NC1CCN(c2ccccc2C(=O)N2CCCCC2)CC1	3.8	-4.5
Cn1c(/C=C/c2ccc([N+](=O)[O-])o2)nc2ccccc2c1=O	2.6	-3.6
CC(C)(C)c1ccc(C2=N/C(=C\c3ccccc3[N+](=O)[O-])C(=O)O2)cc1	0.0	-2.2
CCc1ccc(C2=CC(c3ccc(Br)cc3)n3ncnc3N2)cc1 (stereo unspecified)	7.0	0.1
CCN(CC)CCNC(=O)CC1CCN(C(=O)C2CCCCC2)CC1	1.1	-1.4
Cc1nnc(NN=C(C(=O)O)C(=O)O)[nH]c1=O	14.3	x
CCc1c(C)c(C#N)c2nc3ccccc3n2c1NCCCN(CC)CC	-2.0	81.9*
N#CC1=C(N)Oc2n[nH]c(-c3ccccc3)c2C1c1ccc2c(c1[N+](=O)[O-])OCO2 (stereo unspecified)	51.0*	-4.1
CCOc1ccc(C(=O)Nc2ccc(-n3nncc3-c3ccccc3)cc2)cc1OCC	20.0	-2.6
O=C1c2ccccc2C(=O)c2c1oc1c3c(ccc21)OCN(C1CCS(=O)(=O)C1)C3 (stereo unspecified)	90.7*	69.0*!
COc1cc(C=C2Oc3cc(OCc4ccccc4)ccc3C2=O)cc(OC)c1OC	-8.8	-6.4
CC(=O)c1ccc(NC(=O)c2cn(-c3ccccc3)nc2-c2cccnc2)cc1	-1.0	-5.5
CCN1CCN(C/C=C/c2ccccc2[N+](=O)[O-])CC1	0.9	-6.9
Oc1c(Cl)cc(Cl)cc1C=NNC(=S)NC1CC2CCC1C2 (stereo unspecified)	x	-5.7
O=C(NN1CCOCC1)C1CCCN(c2ccc(-c3ccc(F)cc3)nn2)C1 (stereo unspecified)	-18.5	-8.3
CCN1C(=O)Cc2cc(C(=O)N3CCN(c4ccccc4Cl)CC3)ccc21	27.3	-6.4
O=c1oc2c(Br)c(O)c(Br)cc2s1	43.0	-6.0
COc1cc(Cl)c(NC(=O)C2CCCN(c3nccc4sccc34)C2)c(OC)c1 (stereo unspecified)	60.2*	2.8
O=S(=O)(c1ccccc1)N1N=C(c2cccs2)CC1c1ccc(Br)cc1 (stereo unspecified)	-4.0	-54.4
O=C(O)CCC(=O)Nc1nc2n(n1)C(c1ccccc1)C=C(c1ccccc1)N2 (stereo unspecified)	18.0	0.1
CC(C)(C)C1CC=C2C(C#N)=C(N)C(C#N)(C#N)C(c3ccccc3)C2C1 (stereo unspecified)	25.0	-9.7
COc1ccc(OC)c(CN2CCc3nc(N4CCC(C)CC4)ncc3C2)c1	51.6*	-1.6
COC(=O)c1scc(C)c1N1C(=O)C=CC1=O	x	-4.3
Cc1cccc(C2c3cccn3CCN2C(=O)CC(=O)NC(C)C)c1 (stereo unspecified)	39.7	0.6
CC(C)C(=O)N1CCc2ccc(NC(=O)c3ccccc3C(F)(F)F)cc2C1	14.2	88.2*
SMILES	mHTT-CaM PPI inh	Pf apPOL inh
Cc1ccc(CC(=O)N2CCCC2c2nc(-c3cccc(Cl)c3)no2)cc1 (stereo unspecified)	60.6*	-4.0
Cc1ccc(NC(=O)N2CCC3(CC2)Nc2cc(F)ccc2-n2cccc23)cc1Cl	77.4*	4.9
CCOc1ccc(NC(=O)N2CCC(N3CCN(Cc4ccccc4)C3=O)CC2)cc1	12.4	-4.5
COCCN=C1Nc2ccccc2CNC12CCN(C(=O)c1ccc(C)s1)C2 (stereo unspecified)	25.4	-4.7
Cc1cc([N+](=O)[O-])cc(/C=C2\C(=O)NN(c3ccc(Br)cc3)C2=O)c1O	12.0	-0.2
CS(=O)(=O)N(Cc1ccccc1Cl)c1ccc(C(N)=O)cc1	-5.0	-4.1
CCOc1ccc(Cl)cc1/C=C1/C(=O)ON=C1C	30.0	-9.4
Cc1ccnc(NC(c2cccc(C)n2)c2ccc3cccnc3c2O)c1 (stereo unspecified)	87.0*	2.9
O=C(CN1N=NC2C(=O)N(c3ccc(Cl)cc3)C(=O)C21)Nc1ccc2c(c1)OCO2 (stereo unspecified)	14.0	7.9
CSc1ccccc1NC(=O)c1ccc(-n2ccnc2)nn1	31.3	-3.5
O=C1C2C(c3ccccc3)CC=CC2[C@H](c2cccc(Br)c2)N1Cc1ccccc1 (stereo partly specified)	100.3*	-0.7
C#CCSc1nc2ccccc2c(=O)n1CC	-5.5	-6.6
c1ccc(C2=NN3C(C2)c2ccccc2OC3c2ccc3ccccc3c2)cc1 (stereo unspecified)	-4.5	x
COc1ccccc1NC(=O)CN(c1ccc(Oc2ccccc2)cc1)S(C)(=O)=O	49.7	-1.4
CCc1ccc(C2=Cc3ccccc3C(CC(=O)C3CC3)N2c2ccc(-c3cncnc3)cc2)cc1 (stereo unspecified)	100.1*	-2.1
CCN(CC)C(=O)CC[C@H]1CC[C@]2(CCCN(C(=O)c3ccno3)C2)O1	-6.5	-8.9
CC(C)CC(=O)N1CCC(c2cc(N)on2)CC1	-10.6	0.7
O=C(O)CSCC(=O)NCc1ccc2c(c1)OCO2	x	-6.4
COc1ccccc1C1C2=C(CCCC2=O)Nc2nc(-c3cccc(C)c3)nn21 (stereo unspecified)	6.3	-2.0
CCOc1ccc(CC(=O)Nc2cc(C)ccc2C)cc1OCC	12.6	0.5
O=C(Nc1ccc(Cl)cc1)c1cc(Cl)ccc1NS(=O)(=O)c1cccc2nsnc12	32.0	-4.4
COCCNc1nc(SCC(=O)c2ccc(O)c(O)c2)nc2ccccc12	12.0	-2.4
CCOC(=O)c1c(-c2ccccc2)oc2cc(Br)c(OCC#N)cc12	-24.7	-3.3
O=S(=O)(Nc1ccc2c(c1)OC1(CCCC1)O2)c1ccc2c(c1)Cc1ccccc1-2	62.9*	x
Cc1ccccc1NC(=O)c1csc(-c2ccc(C)n2C)n1	-5.9	-5.4
SMILES	mHTT-CaM PPI inh	Pf apPOL inh
CCOC(=O)CCCN1C(=O)C(=Cc2ccc3c(c2)OCO3)SC1=S	14.5	-5.8
CCOC(=O)C1CCN(C(=O)C2CCN(c3ccc(N4CCOCC4)nn3)CC2)CC1	3.3	-3.0
CCC(Sc1nc(NCc2ccc(Cl)cc2)c2ccccc2n1)C(=O)N1CCOCC1 (stereo unspecified)	34.0	-4.7
Cc1ccc(Nc2c([N+](=O)[O-])cc([N+](=O)[O-])c3cccnc23)cc1	51.0*	-2.2
COc1cc(NC(=O)c2nc(-c3cccc(F)c3)n3c2CCCCC3)cc(OC)c1OC	64.5*	5.8
CCN(C)C(=O)C1CN(C(=O)C2CC2)CC1c1cccc(C(F)(F)F)c1 (stereo unspecified)	20.5	-2.2
CC1C(=O)N(Cc2cn(Cc3ccco3)nn2)CCS(=O)(=O)N1Cc1ccc(-c2cccc(N(C)C)c2)cc1 (stereo unspecified)	63.9*	-2.1
Cc1ccc(N2C(=O)CCS2(=O)=O)cc1S(=O)(=O)Nc1cccc2cccnc12	74.6*	-119.6
CCn1cc(CN2CCC(C(=O)NCc3cccc(OC)c3)CC2)c2ccccc21	12.2	-3.9
CC(C)n1c(=O)c(N2CCN(C(=O)c3cc(-c4ccccc4)n[nH]3)CC2)nc2ccncc21	50.3*	3.9
N#CC1=C(N)C(C#N)(C#N)C(c2cccc(F)c2)C2CCCC=C12 (stereo unspecified)	23.0	-2.7
Cc1ccc(-c2cn3cc(C(=O)NC(C)c4cccnc4)ccc3n2)cc1C (stereo unspecified)	52.7*	-2.8
CCOc1ccc(CNC(=O)c2cccc(C3CCCN(C(=O)NC)C3)c2)cc1 (stereo unspecified)	34.1	-4.3
Cc1nc(C(=O)NCc2ccc(N3CCCC3)cc2)c(C)n1C1CCN(C)CC1	55.2*	1.1
